experiment: reversal of MRP1-mediated doxorubicin resistance, pilot screen, H69AR cells, doxorubicin co-treatment (AID 601); conditions: H69AR cells + 2 uM doxorubicin, CellTiter-Glo, 72 h; measured here: viability with 2 uM doxorubicin; at 10 µM; stronger effect = lower value

Row | Compound | viability
1 | Cc1nc(CNS(=O)(=O)c2ccc3c(c2)OCCO3)cs1 | 96.9%
2 | CCN(CCNC(=O)C1CCN(S(C)(=O)=O)CC1)c1ccccc1 | 82.8%
3 | CC(C)Cn1c(CN(Cc2ccccc2)Cc2ccccc2)nc2c1c(=O)n(C)c(=O)n2C | 88.9%
4 | CCc1ccc2c(CN(CC)Cc3nc4ccccc4c(=O)[nH]3)cc(=O)oc2c1 | 31.7%
5 | Cc1cc2oc(=O)cc(C)c2c(=O)o1 | 96.6%
6 | Cc1ccccc1NC(=O)NCCCN1CCN(C2CCCCC2)CC1 | 93.4%
7 | COc1ccc(S(=O)(=O)NCCC(=O)NC2CCCCCCC2)cc1 | 86.3%
8 | CCC(Oc1ccc2ccccc2c1)C(=O)O (stereo not given) | 81.6%
9 | COc1ccc(Br)cc1CNC(=O)CCc1nc(-c2ccc(C)cc2)no1 | 82.7%
10 | COc1ccc(S(=O)(=O)N2CCCC(C(=O)N3CCCCCC3)C2)cc1 (stereo not given) | 91.9%
11 | COc1ccccc1N1CC(O)=C(c2nc3ccccc3c(=O)[nH]2)C1=N | 85.7%
12 | COc1ccccc1NC(=O)C(O)C(O)C(=O)Nc1ccccc1OC (stereo not given) | 92.1%
13 | COc1cc(CC(=O)NCc2ccc3c(c2)OCO3)cc(OC)c1OC | 86.2%
14 | Cc1cc(OCC(=O)N2CCOCC2)cc2oc(=O)c3ccccc3c12 | 85.9%
15 | COc1cccc(NC(=O)COC(=O)c2ccco2)c1 | 81.1%
16 | CN(Cc1ccccc1)Cc1nc2c(c(=O)n(C)c(=O)n2C)n1Cc1ccc(Cl)cc1 | 84.2%
17 | CCc1ccc(NC(=O)C2CC(=O)N(C(C)C)C2)cc1 (stereo not given) | 94.6%
18 | CCOC(=O)N1CCN(c2c(N3CCN(c4ccccn4)CC3)c(=O)c2=O)CC1 | 82.6%
19 | COc1cccc(Oc2cnc(N)nc2-c2ccc(OC)cc2O)c1 | 58.2%
20 | O=C(CSc1ncnc2c1oc1ccccc12)Nc1ccccc1F | 83.1%

Row | Compound | viability
21 | Cn1c(=O)c2c(nc(SCCCC#N)n2Cc2ccccc2F)n(C)c1=O | 75.8%
22 | Cn1c(=O)c2c([nH]c(=O)n2C)n(C)c1=O | 95.3%
23 | COc1ccc(-c2cc(C(=O)NCCc3ccccc3)no2)cc1OC | 86.6%
24 | CCCN1CCC(NC(=O)Nc2ccc(OC)c(OC)c2)CC1 | 86.1%
25 | c1nnc(NC2=NCCCCC2)s1 | 98.5%
26 | CCOC(=O)CSc1cn2c(n1)CCC2 | 94.7%
27 | COC(=O)c1sc(N2C(=O)C(O)=C(C(=O)c3ccc(C)o3)C2c2ccc(F)cc2)nc1C (stereo not given) | 73.8%
28 | CCOCCc1nnc(NC(=O)c2ccc(OC)c(OC)c2)s1 | 96.4%
29 | CN(C1CCCCC1)S(=O)(=O)c1ccc(NC(=O)c2ccco2)cc1 | 95.1%
30 | CCCOc1ccccc1NC(=O)c1c(-c2ccccc2)noc1C | 82%
31 | CCNC(=O)N(C(=O)NCC)n1c(C)nnc1C | 85.3%
32 | O=C(OCC#CCSc1nnc(-c2ccccc2)o1)c1cccs1 | 82.8%
33 | CC1(c2ccc(Cl)cc2)NC(=O)N(CC(=O)NC(=O)NCc2ccco2)C1=O (stereo not given) | 81%
34 | CCCN1C2=C(C(=O)CCC2)C(c2ccc(O)c(Br)c2)C2=C1CCCC2=O | 92.8%
35 | CCOC(=O)C1=C(CN2CCOCC2)NC(=O)NC1c1cc(C)ccc1C (stereo not given) | 62.2%
36 | Cc1ccc(C(C)C)c(OCCn2c(=O)oc3ccccc32)c1 | 82.3%
37 | Cc1ccc(-c2csc3nnc(SCC(=O)NCc4ccco4)n23)cc1 | 83.6%
38 | CC1CCN(C(=O)CCNS(=O)(=O)c2ccccc2)CC1 | 92%
39 | Cc1ccc(C)c(-n2c(CNC(=O)c3ccco3)nnc2SCC(=O)Nc2nnc(C)s2)c1 | 90.7%
40 | CSc1nc(=NC(C)=O)ss1 | 91.8%

same assay, conditions: H69AR cells, CellTiter-Glo, 72 h; compound alone cytotoxicity; at 10 µM

Row | Compound | viability
41 | Cc1nc(CNS(=O)(=O)c2ccc3c(c2)OCCO3)cs1 | 96.6%
42 | CCN(CCNC(=O)C1CCN(S(C)(=O)=O)CC1)c1ccccc1 | 88.2%
43 | CC(C)Cn1c(CN(Cc2ccccc2)Cc2ccccc2)nc2c1c(=O)n(C)c(=O)n2C | 90.1%
44 | CCc1ccc2c(CN(CC)Cc3nc4ccccc4c(=O)[nH]3)cc(=O)oc2c1 | 67.9%
45 | Cc1cc2oc(=O)cc(C)c2c(=O)o1 | 108%
46 | Cc1ccccc1NC(=O)NCCCN1CCN(C2CCCCC2)CC1 | 95.8%
47 | COc1ccc(S(=O)(=O)NCCC(=O)NC2CCCCCCC2)cc1 | 88.6%
48 | CCC(Oc1ccc2ccccc2c1)C(=O)O (stereo not given) | 80.1%
49 | COc1ccc(Br)cc1CNC(=O)CCc1nc(-c2ccc(C)cc2)no1 | 94.2%
50 | COc1ccc(S(=O)(=O)N2CCCC(C(=O)N3CCCCCC3)C2)cc1 (stereo not given) | 88.2%
51 | COc1ccccc1N1CC(O)=C(c2nc3ccccc3c(=O)[nH]2)C1=N | 71.7%
52 | COc1ccccc1NC(=O)C(O)C(O)C(=O)Nc1ccccc1OC (stereo not given) | 96.1%
53 | COc1cc(CC(=O)NCc2ccc3c(c2)OCO3)cc(OC)c1OC | 95.8%
54 | Cc1cc(OCC(=O)N2CCOCC2)cc2oc(=O)c3ccccc3c12 | 85.1%
55 | COc1cccc(NC(=O)COC(=O)c2ccco2)c1 | 83.8%
56 | CN(Cc1ccccc1)Cc1nc2c(c(=O)n(C)c(=O)n2C)n1Cc1ccc(Cl)cc1 | 86%
57 | CCc1ccc(NC(=O)C2CC(=O)N(C(C)C)C2)cc1 (stereo not given) | 90.8%
58 | CCOC(=O)N1CCN(c2c(N3CCN(c4ccccn4)CC3)c(=O)c2=O)CC1 | 92.5%
59 | COc1cccc(Oc2cnc(N)nc2-c2ccc(OC)cc2O)c1 | 10.8%
60 | O=C(CSc1ncnc2c1oc1ccccc12)Nc1ccccc1F | 90.5%

Row | Compound | viability
61 | Cn1c(=O)c2c(nc(SCCCC#N)n2Cc2ccccc2F)n(C)c1=O | 71.2%
62 | Cn1c(=O)c2c([nH]c(=O)n2C)n(C)c1=O | 90.2%
63 | COc1ccc(-c2cc(C(=O)NCCc3ccccc3)no2)cc1OC | 89.9%
64 | CCCN1CCC(NC(=O)Nc2ccc(OC)c(OC)c2)CC1 | 90.7%
65 | c1nnc(NC2=NCCCCC2)s1 | 101%
66 | CCOC(=O)CSc1cn2c(n1)CCC2 | 92.4%
67 | COC(=O)c1sc(N2C(=O)C(O)=C(C(=O)c3ccc(C)o3)C2c2ccc(F)cc2)nc1C (stereo not given) | 135%
68 | CCOCCc1nnc(NC(=O)c2ccc(OC)c(OC)c2)s1 | 94.4%
69 | CN(C1CCCCC1)S(=O)(=O)c1ccc(NC(=O)c2ccco2)cc1 | 99.3%
70 | CCCOc1ccccc1NC(=O)c1c(-c2ccccc2)noc1C | 89%
71 | CCNC(=O)N(C(=O)NCC)n1c(C)nnc1C | 104%
72 | O=C(OCC#CCSc1nnc(-c2ccccc2)o1)c1cccs1 | 94.9%
73 | CC1(c2ccc(Cl)cc2)NC(=O)N(CC(=O)NC(=O)NCc2ccco2)C1=O (stereo not given) | 107%
74 | CCCN1C2=C(C(=O)CCC2)C(c2ccc(O)c(Br)c2)C2=C1CCCC2=O | 91.8%
75 | CCOC(=O)C1=C(CN2CCOCC2)NC(=O)NC1c1cc(C)ccc1C (stereo not given) | 78.9%
76 | Cc1ccc(C(C)C)c(OCCn2c(=O)oc3ccccc32)c1 | 95.8%
77 | Cc1ccc(-c2csc3nnc(SCC(=O)NCc4ccco4)n23)cc1 | 84.2%
78 | CC1CCN(C(=O)CCNS(=O)(=O)c2ccccc2)CC1 | 92.8%
79 | Cc1ccc(C)c(-n2c(CNC(=O)c3ccco3)nnc2SCC(=O)Nc2nnc(C)s2)c1 | 96.6%
80 | CSc1nc(=NC(C)=O)ss1 | 71.8%

Reference: PubChem BioAssay
